Test in all cases: NCI-60 one-dose screen, 48 h (100 = growth as untreated, 0 = no growth, -100 = all killed)
One assay relates to T-47D breast. The conditions noted are these: 10 µM unless noted.
Another assay deals with BT-549 breast. The conditions noted are these: 10 µM unless noted.
A further assay has as its system MDA-MB-435 melanoma. The conditions noted are these: 10 µM unless noted.
The test system of another assay is SW-620 colon. The conditions noted are these: 10 µM unless noted.
Another assay relates to MCF7 breast. The conditions noted are these: 10 µM unless noted.
The test system of a further assay is HCT-116 colon. The conditions noted are these: 10 µM unless noted.
The next assay has as its system KM12 colon. The conditions noted are these: 10 µM unless noted.
The test system of the next assay is HCC-2998 colon. The conditions noted are these: 10 µM.

Compounds without any hit were thinned out: in the full panel of roughly 83,000, 20% have a hit.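 Each cell line was grown in a 96-well plate and treated with one concentration of compound for 48 hours. Values below 10 were considered active.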 Unmarked numbers belong to inactive results. The source made the active and inactive calls.

With `CC(=O)NCC(=O)N1[C@@H]2CC[C@H]1c1ccc(Nc3ncc(C(F)(F)F)c(NC4CCC4)n3)cc12`, the growth in the assay on T-47D breast was 88.4% [2.5 µM]; in the assay on BT-549 breast it was 36.3% [2.5 µM]; in the assay with MDA-MB-435 melanoma it was 39.9% [2.5 µM]; in the assay with SW-620 colon, 16.3% [2.5 µM]; with MCF7 breast, 25.1% [2.5 µM]; in the assay with HCT-116 colon it was 13.4% [2.5 µM]. For the same compound, the growth in the assay with KM12 colon is 3.64% [2.5 µM] (active).
With `NN1C(=O)CSC1=S`, the growth in the assay on T-47D breast is 104%; in the assay with BT-549 breast, 93.5%; in the assay with MDA-MB-435 melanoma, 100%; with SW-620 colon it was 111%; in the assay with MCF7 breast, 94.8%; with HCT-116 colon, 96.8%. Moreover, the growth with KM12 colon is 106%.
As for `COc1ccc2c(OCc3nnc4ccc(-c5ccccc5)nn34)ccnc2c1`, the growth is 71.1% [2.5 µM] in the assay on T-47D breast; 102% [2.5 µM] in the assay with BT-549 breast; 103% [2.5 µM] in the assay with MDA-MB-435 melanoma; 109% [2.5 µM] in the assay on SW-620 colon; 93.4% [2.5 µM] in the assay with MCF7 breast; 98.4% [2.5 µM] in the assay on HCT-116 colon. Further, in the assay on KM12 colon, the growth was 94.3% [2.5 µM].
Consider `C[C@@H](Oc1cc(-n2cnc3ccc(CN4CCN(C)CC4)cc32)sc1C(N)=O)c1ccccc1C(F)(F)F`, for which the growth in the assay on T-47D breast was 40.8%; in the assay with BT-549 breast, 24.9%; with MDA-MB-435 melanoma it was 9.74% (active); in the assay with SW-620 colon, 13.6%; with MCF7 breast it was 17.7%; in the assay on HCT-116 colon, 17.6%. Besides, the growth with KM12 colon was 10.3%.
`CNC(=O)c1nn(C)c2c1C(C)(C)Cc1cnc(Nc3ccc(N4CCN(C)CC4)cc3)nc1-2`: the growth in the assay on T-47D breast was -5.71% (active); with BT-549 breast, 5.23% (active); with MDA-MB-435 melanoma it was 21.1%; in the assay with SW-620 colon it was 11.5%; in the assay with MCF7 breast, 10.4%; with HCT-116 colon it was 0.153% (active). In the assay with KM12 colon, the growth is 0.555% (active).
As to `O=C1C=CC2(NN=C(c3ccccc3)N2c2cccc(Cl)c2)c2cccc(O)c21` (stereo not drawn), the growth in the assay on T-47D breast is 101%; in the assay with BT-549 breast, 61.7%; in the assay on MDA-MB-435 melanoma, -91.9% (active); in the assay on SW-620 colon, 82%; in the assay with MCF7 breast, 62.5%; with HCT-116 colon, 54.8%. In addition, in the assay on KM12 colon, the growth was 64.9%.
Take `O=C1C=CC2(NN=C(c3ccccc3)N2c2cccc(Cl)c2)C(Cl)=C1` (stereo not drawn): the growth was 37.9% in the assay on T-47D breast; 88.5% in the assay with BT-549 breast; 86.3% in the assay with MDA-MB-435 melanoma; 90.2% with SW-620 colon; 79% with MCF7 breast; 73.4% in the assay on HCT-116 colon. The growth in the assay on KM12 colon was 78.1%.
As for `Oc1ccc(/C=N/Nc2nnc(N/N=C/c3ccc(O)cc3O)c3ccccc23)c(O)c1`, the growth in the assay on T-47D breast was -53.2% (active); in the assay with BT-549 breast, -23.6% (active); with MDA-MB-435 melanoma, -6.07% (active); in the assay on SW-620 colon, -1.28% (active); with MCF7 breast it was -57.2% (active); in the assay with HCT-116 colon, -44.1% (active). Also, the growth in the assay with KM12 colon is -73.2% (active).
On to `CC(=O)c1cnc2ccc(-c3cc(Cl)c(O)c(Cl)c3)nc2c1NC1CCC(CN(C)C)CC1` (stereo not drawn), for which the growth was -22.9% [2.5 µM] (active) with T-47D breast; -44.9% [2.5 µM] (active) with BT-549 breast; -37.2% [2.5 µM] (active) with MDA-MB-435 melanoma; 6.12% [2.5 µM] (active) in the assay on SW-620 colon; -4.22% [2.5 µM] (active) with MCF7 breast; -2.49% [2.5 µM] (active) in the assay on HCT-116 colon. Further, the growth in the assay on KM12 colon was -2.64% [2.5 µM] (active).
As to `CC(=O)OC1Oc2ccccc2-c2oc(=O)c(-c3cc4ccc(N(C)C)cc4oc3=O)cc21` (stereo not drawn), the growth in the assay on T-47D breast was -4.17% (active); in the assay on BT-549 breast, 15.9%; with MDA-MB-435 melanoma, 44.5%; in the assay on SW-620 colon, 61.7%; in the assay with MCF7 breast, 68.5%; with HCT-116 colon, 20.7%. Besides, in the assay with KM12 colon, the growth was 71.8%.
Turning to `CCc1ccc(C2=C(O)C(=O)C(c3ccc(CC)cc3)=C(O)C2=O)cc1`, the growth in the assay on T-47D breast is 7.67% (active); with BT-549 breast, -23% (active); in the assay on MDA-MB-435 melanoma, 3.73% (active); in the assay on SW-620 colon, 2.8% (active); in the assay on MCF7 breast, 2.11% (active); with HCT-116 colon it was 1.12% (active). The growth with KM12 colon was -1.36% (active).
In the case of `CNc1ncc2cc(-c3cc(NC(=O)NCCC(C)(C)C)c(F)cc3C)c(C)nc2n1`, the growth in the assay on T-47D breast was -2% (active); with BT-549 breast, 30.5%; with MDA-MB-435 melanoma, 9.76% (active); with SW-620 colon, 17.5%; in the assay on MCF7 breast, 45.7%; in the assay with HCT-116 colon, 4.36% (active). For the same compound, the growth in the assay with KM12 colon was 18.2%.
With `COc1ccc(-c2nocc2-c2cc(OC)c(OC)c(OC)c2)cc1`, the growth in the assay on T-47D breast was 39.6%; in the assay with BT-549 breast it was 48.5%; with MDA-MB-435 melanoma it was -54.4% (active); in the assay with SW-620 colon it was 21.4%; in the assay on MCF7 breast, 24.3%; with HCT-116 colon, 6.36% (active). Further, in the assay with KM12 colon, the growth was 12.4%.
For the compound `C=CC(=O)Nc1cc2c(Nc3ccc(F)c(Cl)c3)ncnc2cc1OCCCN1CCOCC1`, the growth is -0.739% (active) in the assay with T-47D breast; -10.8% (active) with BT-549 breast; 23.6% in the assay with MDA-MB-435 melanoma; -53.5% (active) in the assay with SW-620 colon; 13.7% in the assay on MCF7 breast; -70.8% (active) in the assay with HCT-116 colon. Besides, the growth with KM12 colon was 19.1%.
As to `CSC1=C(N)C(=O)c2[nH]cc(CO)c2C1=N`, the growth is -43.8% (active) with T-47D breast; -84.1% (active) in the assay on MDA-MB-435 melanoma; -56.2% (active) in the assay with SW-620 colon; -41.8% (active) in the assay with MCF7 breast; -86.7% (active) in the assay on HCT-116 colon; -94.1% (active) with HCC-2998 colon. In addition, the growth in the assay with KM12 colon was -63.4% (active).
For `O=C(Nc1ccc(-c2ccnc(Nc3ccc(N4CCOCC4)cc3)n2)cc1)[C@@H]1CCCN1`, the growth is 56.1% with T-47D breast; 50.9% with BT-549 breast; 76.6% in the assay with SW-620 colon; 58% with MCF7 breast; 34.1% in the assay on HCT-116 colon; 35.6% with KM12 colon.
Consider `CCNC(=O)C#Cc1ccc2c(C(=Nc3ccc(CN(C)C)cc3)c3ccccc3)c(O)[nH]c2c1`, for which the growth with T-47D breast is 62.3%; in the assay on MDA-MB-435 melanoma, 14.7%; in the assay on SW-620 colon, 0.412% (active); with MCF7 breast it was 33.1%; in the assay with HCT-116 colon it was -16.2% (active); in the assay with HCC-2998 colon, -17.3% (active). Besides, the growth in the assay with KM12 colon was 6.13% (active).

Source of the values: PubChem BioAssay (NCI).
